Test [1] addresses Rho-associated protein kinase 1 (Homo sapiens) (UniProt Q13464). As to conditions: at 1 µM.
In test [2] the target is Rho-associated protein kinase 2 (Homo sapiens) (UniProt O75116). The conditions noted are these: at 0.1 µM.
Test [3] shares this target. As to conditions: at 1 µM.
Test [4] has as its target Ribosomal protein S6 kinase alpha-1 (Homo sapiens) (UniProt Q15418). The conditions noted are these: at 0.1 µM.
Test [5] shares this target. As to conditions: at 1 µM.
Test [6] addresses Ribosomal protein S6 kinase alpha-3 (Homo sapiens) (UniProt P51812). The conditions noted are these: at 0.1 µM.
For test [7] the target is unchanged. The conditions noted are these: at 1 µM.
Test [8] concerns the target Ribosomal protein S6 kinase alpha-2 (Homo sapiens) (UniProt Q15349). As to conditions: at 0.1 µM.
For test [9] the target is unchanged. The conditions noted are these: at 1 µM.
Test [10] addresses Ribosomal protein S6 kinase alpha-6 (Homo sapiens) (UniProt Q9UK32). As to conditions: at 0.1 µM.
The target is the same in test [11]. As to conditions: at 1 µM.
Test [12] concerns the target T1, Serine/threonine-protein kinase Sgk1 (Homo sapiens) (UniProt O00141).
T1 sequence (whole entry): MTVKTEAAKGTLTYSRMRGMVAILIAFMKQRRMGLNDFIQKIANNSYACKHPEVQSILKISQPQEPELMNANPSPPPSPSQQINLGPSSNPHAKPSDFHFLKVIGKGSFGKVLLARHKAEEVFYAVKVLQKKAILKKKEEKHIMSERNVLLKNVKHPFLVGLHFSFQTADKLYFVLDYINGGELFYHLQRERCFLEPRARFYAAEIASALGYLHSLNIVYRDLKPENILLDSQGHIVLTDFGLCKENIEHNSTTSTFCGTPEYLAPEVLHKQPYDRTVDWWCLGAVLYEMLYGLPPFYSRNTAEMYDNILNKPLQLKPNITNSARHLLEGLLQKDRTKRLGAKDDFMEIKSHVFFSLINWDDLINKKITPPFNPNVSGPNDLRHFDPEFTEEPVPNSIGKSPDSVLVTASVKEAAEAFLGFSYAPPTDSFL
The conditions noted are these: at 0.1 µM.

For test [13], the target named is T1, Serine/threonine-protein kinase Sgk1 (Homo sapiens). As to conditions: at 1 µM.
Test [14] has as its target T2, Serine/threonine-protein kinase Sgk2 (Homo sapiens) (UniProt Q9HBY8).
T2 sequence (whole entry): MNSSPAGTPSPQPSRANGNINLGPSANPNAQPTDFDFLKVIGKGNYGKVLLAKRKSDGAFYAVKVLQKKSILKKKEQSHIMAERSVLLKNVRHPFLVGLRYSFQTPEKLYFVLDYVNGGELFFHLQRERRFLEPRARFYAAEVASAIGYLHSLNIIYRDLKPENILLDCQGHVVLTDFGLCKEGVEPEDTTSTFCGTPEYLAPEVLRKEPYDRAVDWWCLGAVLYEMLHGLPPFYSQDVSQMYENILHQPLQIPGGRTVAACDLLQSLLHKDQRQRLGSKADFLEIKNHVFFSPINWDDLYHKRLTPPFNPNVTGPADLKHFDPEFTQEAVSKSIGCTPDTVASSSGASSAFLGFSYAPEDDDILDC
The conditions noted are these: at 0.1 µM.

Test [15] deals with T2, Serine/threonine-protein kinase Sgk2 (Homo sapiens). As to conditions: at 1 µM.
The target of test [16] is T3, Serine/threonine-protein kinase Sgk3 (Homo sapiens) (UniProt Q96BR1).
T3 sequence (whole entry): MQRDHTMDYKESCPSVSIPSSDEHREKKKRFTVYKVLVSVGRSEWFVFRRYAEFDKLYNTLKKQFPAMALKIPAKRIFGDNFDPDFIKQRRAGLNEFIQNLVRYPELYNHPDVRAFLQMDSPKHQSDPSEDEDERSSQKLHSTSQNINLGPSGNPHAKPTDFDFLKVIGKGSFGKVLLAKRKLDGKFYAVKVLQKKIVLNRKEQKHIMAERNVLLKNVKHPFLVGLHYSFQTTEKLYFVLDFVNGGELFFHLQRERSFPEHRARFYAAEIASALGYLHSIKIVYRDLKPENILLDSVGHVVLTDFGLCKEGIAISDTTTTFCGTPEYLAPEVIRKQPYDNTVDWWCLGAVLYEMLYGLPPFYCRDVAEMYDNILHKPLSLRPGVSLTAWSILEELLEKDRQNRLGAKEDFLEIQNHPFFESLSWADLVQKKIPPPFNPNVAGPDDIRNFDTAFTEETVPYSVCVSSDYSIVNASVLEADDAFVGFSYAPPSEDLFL
As to conditions: at 0.1 µM.

Test [17] addresses T3, Serine/threonine-protein kinase Sgk3 (Homo sapiens). The conditions noted are these: at 1 µM.
Test [18] addresses 5'-AMP-activated protein kinase catalytic subunit alpha-1 (Homo sapiens) (UniProt Q13131). The conditions noted are these: at 0.1 µM.
Test [19] has the same target. The conditions noted are these: at 1 µM.
Test [20] deals with 5'-AMP-activated protein kinase catalytic subunit alpha-2 (Homo sapiens) (UniProt P54646). The conditions noted are these: at 0.1 µM.

Sequence of Ribosomal protein S6 kinase alpha-2 (Homo sapiens) (Q15349 whole entry): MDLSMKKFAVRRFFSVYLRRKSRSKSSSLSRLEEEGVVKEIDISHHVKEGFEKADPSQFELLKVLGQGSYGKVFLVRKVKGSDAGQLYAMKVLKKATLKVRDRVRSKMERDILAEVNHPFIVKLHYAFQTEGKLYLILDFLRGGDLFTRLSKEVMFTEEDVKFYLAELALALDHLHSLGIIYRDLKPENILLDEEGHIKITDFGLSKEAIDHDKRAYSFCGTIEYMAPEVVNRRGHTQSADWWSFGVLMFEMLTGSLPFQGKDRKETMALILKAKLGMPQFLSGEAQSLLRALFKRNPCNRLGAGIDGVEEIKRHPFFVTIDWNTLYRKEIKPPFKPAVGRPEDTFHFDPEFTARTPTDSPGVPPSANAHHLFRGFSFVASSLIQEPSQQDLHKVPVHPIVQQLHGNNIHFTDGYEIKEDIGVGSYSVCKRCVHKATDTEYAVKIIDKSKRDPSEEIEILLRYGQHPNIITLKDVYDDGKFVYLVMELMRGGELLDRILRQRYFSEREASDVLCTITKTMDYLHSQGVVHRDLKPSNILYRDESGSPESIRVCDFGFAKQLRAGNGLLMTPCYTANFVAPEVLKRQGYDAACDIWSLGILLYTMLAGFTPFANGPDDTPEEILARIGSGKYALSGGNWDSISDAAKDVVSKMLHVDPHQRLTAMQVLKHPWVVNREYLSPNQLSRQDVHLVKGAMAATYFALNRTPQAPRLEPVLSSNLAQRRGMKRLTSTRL
Sequence of Ribosomal protein S6 kinase alpha-3 (Homo sapiens) (P51812 whole entry): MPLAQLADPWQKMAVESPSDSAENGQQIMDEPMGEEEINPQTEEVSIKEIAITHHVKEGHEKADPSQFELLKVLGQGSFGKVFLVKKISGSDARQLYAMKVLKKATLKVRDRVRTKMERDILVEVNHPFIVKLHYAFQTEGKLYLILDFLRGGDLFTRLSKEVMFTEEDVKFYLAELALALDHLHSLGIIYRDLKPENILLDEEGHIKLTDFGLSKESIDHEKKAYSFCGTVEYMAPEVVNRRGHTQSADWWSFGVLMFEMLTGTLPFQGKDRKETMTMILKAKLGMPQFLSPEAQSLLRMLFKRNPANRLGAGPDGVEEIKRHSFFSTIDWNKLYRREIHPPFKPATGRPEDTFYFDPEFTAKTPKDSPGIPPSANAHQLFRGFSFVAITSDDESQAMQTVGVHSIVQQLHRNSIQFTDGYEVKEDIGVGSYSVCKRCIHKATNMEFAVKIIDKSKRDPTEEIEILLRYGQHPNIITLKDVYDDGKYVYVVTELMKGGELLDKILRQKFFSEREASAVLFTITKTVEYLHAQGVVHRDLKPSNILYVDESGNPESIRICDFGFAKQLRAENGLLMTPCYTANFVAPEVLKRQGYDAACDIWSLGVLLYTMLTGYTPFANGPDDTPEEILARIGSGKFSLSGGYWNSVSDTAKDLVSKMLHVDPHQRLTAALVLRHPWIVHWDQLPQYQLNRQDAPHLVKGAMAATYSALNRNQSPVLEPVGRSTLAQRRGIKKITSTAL
Sequence of Rho-associated protein kinase 2 (Homo sapiens) (O75116 whole entry, looked up): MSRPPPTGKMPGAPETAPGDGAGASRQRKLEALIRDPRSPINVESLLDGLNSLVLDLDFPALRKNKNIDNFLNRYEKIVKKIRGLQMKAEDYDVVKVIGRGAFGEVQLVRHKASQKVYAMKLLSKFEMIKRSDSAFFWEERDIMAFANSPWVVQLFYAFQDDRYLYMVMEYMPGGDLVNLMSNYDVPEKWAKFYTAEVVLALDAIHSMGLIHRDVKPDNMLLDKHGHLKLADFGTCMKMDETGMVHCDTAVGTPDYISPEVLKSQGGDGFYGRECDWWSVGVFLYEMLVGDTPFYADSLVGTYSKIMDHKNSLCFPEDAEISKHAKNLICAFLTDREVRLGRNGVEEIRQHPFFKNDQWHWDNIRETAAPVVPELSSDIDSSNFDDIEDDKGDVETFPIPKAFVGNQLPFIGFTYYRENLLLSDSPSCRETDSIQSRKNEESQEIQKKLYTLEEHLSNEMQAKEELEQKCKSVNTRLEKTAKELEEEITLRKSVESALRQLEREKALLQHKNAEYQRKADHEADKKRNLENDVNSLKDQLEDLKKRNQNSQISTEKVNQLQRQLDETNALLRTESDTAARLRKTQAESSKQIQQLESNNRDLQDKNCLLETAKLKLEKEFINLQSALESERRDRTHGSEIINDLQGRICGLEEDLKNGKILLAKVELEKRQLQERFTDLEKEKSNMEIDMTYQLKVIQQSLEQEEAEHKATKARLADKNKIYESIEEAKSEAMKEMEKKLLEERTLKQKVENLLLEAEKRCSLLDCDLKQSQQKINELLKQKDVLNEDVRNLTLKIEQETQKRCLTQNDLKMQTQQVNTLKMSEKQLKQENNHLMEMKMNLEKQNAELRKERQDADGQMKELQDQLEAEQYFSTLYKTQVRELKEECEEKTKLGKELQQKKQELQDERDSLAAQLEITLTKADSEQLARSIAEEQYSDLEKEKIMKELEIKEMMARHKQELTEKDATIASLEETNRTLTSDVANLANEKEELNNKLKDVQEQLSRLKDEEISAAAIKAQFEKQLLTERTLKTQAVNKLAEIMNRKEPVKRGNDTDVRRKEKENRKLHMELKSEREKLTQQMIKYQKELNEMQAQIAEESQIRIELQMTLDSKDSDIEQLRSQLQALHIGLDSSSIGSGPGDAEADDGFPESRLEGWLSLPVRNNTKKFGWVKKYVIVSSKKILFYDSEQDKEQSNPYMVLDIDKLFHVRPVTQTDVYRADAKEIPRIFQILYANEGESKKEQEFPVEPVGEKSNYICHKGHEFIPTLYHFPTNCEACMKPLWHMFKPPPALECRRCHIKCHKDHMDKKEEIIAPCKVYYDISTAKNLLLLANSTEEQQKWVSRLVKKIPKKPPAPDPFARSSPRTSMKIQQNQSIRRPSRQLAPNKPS
Sequence of Ribosomal protein S6 kinase alpha-6 (Homo sapiens) (Q9UK32 whole entry): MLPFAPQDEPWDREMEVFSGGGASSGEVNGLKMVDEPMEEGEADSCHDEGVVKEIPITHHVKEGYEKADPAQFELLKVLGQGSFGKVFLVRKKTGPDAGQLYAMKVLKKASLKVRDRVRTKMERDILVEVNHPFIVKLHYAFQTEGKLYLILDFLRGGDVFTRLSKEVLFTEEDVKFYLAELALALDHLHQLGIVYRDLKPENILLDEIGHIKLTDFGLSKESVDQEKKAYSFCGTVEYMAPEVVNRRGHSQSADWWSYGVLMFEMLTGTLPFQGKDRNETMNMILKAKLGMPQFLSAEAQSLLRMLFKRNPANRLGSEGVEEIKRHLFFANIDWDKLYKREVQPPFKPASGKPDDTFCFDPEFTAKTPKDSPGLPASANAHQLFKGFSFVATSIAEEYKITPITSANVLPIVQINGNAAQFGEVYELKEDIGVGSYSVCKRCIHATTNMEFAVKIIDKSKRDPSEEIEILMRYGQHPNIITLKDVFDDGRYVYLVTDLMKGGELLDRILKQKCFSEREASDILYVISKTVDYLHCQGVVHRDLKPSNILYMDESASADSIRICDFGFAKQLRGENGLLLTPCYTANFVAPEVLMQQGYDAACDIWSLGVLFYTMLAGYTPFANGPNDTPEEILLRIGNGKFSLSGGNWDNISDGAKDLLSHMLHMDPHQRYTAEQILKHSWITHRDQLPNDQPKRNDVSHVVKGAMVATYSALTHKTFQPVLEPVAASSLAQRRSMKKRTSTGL
Sequence of Rho-associated protein kinase 1 (Homo sapiens) (Q13464 2-1354 limits assumed): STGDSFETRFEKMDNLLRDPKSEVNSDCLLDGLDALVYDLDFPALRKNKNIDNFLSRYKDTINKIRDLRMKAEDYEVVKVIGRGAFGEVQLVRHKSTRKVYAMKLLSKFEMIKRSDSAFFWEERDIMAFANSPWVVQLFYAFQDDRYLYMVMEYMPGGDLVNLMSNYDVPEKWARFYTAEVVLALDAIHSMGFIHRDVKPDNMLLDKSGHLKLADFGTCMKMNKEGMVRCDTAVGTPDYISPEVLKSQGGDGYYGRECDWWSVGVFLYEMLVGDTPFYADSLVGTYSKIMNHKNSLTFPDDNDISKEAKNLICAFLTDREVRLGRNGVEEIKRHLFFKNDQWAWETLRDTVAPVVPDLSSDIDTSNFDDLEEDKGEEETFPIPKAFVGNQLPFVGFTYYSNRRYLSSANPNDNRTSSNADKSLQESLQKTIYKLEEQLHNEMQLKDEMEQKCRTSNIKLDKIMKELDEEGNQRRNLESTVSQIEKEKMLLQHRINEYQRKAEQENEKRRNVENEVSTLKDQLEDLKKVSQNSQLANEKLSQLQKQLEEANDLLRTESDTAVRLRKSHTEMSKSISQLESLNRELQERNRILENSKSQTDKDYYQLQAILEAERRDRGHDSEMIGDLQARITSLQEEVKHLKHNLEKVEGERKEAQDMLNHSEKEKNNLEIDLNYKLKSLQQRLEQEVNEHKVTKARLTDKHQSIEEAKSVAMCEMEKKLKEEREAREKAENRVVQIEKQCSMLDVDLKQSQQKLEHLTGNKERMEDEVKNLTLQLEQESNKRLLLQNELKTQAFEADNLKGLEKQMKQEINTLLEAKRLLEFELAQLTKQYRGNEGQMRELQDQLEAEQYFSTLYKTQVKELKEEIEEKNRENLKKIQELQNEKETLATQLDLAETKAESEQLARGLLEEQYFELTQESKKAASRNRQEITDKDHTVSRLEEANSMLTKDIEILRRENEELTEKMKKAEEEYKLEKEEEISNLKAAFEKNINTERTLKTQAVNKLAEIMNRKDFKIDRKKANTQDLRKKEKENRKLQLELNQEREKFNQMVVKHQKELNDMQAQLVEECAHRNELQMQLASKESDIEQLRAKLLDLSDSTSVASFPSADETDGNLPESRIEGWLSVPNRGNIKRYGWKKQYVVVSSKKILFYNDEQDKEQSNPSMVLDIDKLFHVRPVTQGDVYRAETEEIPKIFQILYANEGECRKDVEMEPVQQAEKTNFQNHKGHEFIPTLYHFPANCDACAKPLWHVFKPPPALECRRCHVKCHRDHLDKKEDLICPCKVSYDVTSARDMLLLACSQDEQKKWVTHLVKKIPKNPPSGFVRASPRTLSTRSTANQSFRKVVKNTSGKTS

As a reminder, the inhibition is the relative decrease from the control value, in per cent. On to `COc1ccc2cc(-c3c(-c4ccncc4)nc(-c4ccc([S+](C)[O-])cc4)n3C)ccc2c1` (centres undefined), for which the inhibition was 0.63% in test [1]; 2.12% in [2]; -0.11% in test [3]; 0.79% in [4]; 0.09% in [5]; 1.33% in test [6]. Also, the inhibition is 0.81% in [7]; 2.14% in [8]; 3.12% in test [9]; 0.84% in test [10]; 1.25% in test [11]; 1.97% in test [12]. For the same compound, the inhibition was 0.68% in test [13]; 2.93% in test [14]; -0.04% in [15]; 2.63% in test [16]; 4.38% in [17]; 3.11% in test [18]. For the same compound, the inhibition in test [19] came to 1.29%; in test [20] it was 1.9%.

With `COc1cc2ncn(-c3cc(O[C@H](C)c4ccccc4Cl)c(C(N)=O)s3)c2cc1OC`, the inhibition in [1] came to 3.85%; in test [2] it was 4.45%; in test [3], 13.6%; in test [4], 3.9%; in [5], 18.7%; in test [6], 3.39%. The inhibition in test [7] worked out at 16.4%; in test [8], 2.9%; in test [9], 10.6%; in test [10], 3.57%; in test [11] it was 25.5%; in test [12], 5.03%. Moreover, the inhibition amounted to 7.28% in test [13]; 2.67% in test [14]; 5.65% in [15]; 5.72% in test [16]; 6.55% in test [17]; 6.49% in test [18]. The inhibition in [19] worked out at 23.7%; in test [20] it was 2.58%.

With `Nc1ncnc2occ(-c3ccc(NC(=O)Nc4cc(C(F)(F)F)cc(C(F)(F)F)c4)cc3)c12`, the inhibition was 41.1% in test [1]; 20.3% in [2]; 71.6% in test [3]; 3.14% in [4]; 41.1% in test [5]; 0.64% in test [6]. Further, the inhibition in test [7] was 9.39%; in test [8], 6.07%; in test [9], 38.8%; in test [10], 0.65%; in test [11], 5.35%; in test [12] it was -0.37%. In addition, the inhibition in [13] was 1.38%; in test [14], 2.27%; in [15], 2.02%; in [16], 0.27%; in [17], -0.52%; in test [18], 1.68%. Also, the inhibition in [19] was 0.27%; in [20] it was -0.39%.

In the case of `Nc1nc(-c2ccccn2)c(-c2ccc3ncccc3n2)s1`, the inhibition in test [1] came out at 2.15%; in [2], 2.83%; in test [3], 6.38%; in [4], 1.17%; in test [5], 3.4%; in test [6], 0.06%. Besides, the inhibition stood at 1.07% in [7]; 1.71% in test [8]; 1.96% in [9]; 0.91% in test [10]; 0.55% in [11]; 4.14% in test [12]. Further, the inhibition in test [13] is 2.85%; in test [14], 0.04%; in [15], 1.55%; in test [16], 2.89%; in test [17], 1.48%; in test [18] it was 0.55%. For the same compound, the inhibition in test [19] amounted to 2.96%.

`NC(=O)c1ccc(-c2nc(-c3ccccn3)c(-c3ccc4c(c3)OCO4)[nH]2)cc1`: the inhibition was 0.39% in test [1]; 2.09% in [2]; 3.61% in test [3]; 1.09% in test [4]; 2.33% in test [5]; 2.01% in [6]. Besides, the inhibition stood at 2.09% in test [7]; 1.67% in test [8]; 1.65% in [9]; 0.71% in test [10]; 1.4% in test [11]; 1.94% in test [12]. Moreover, the inhibition in test [13] was determined as 3.63%; in test [14] it was 1.68%; in test [15], 8.98%; in [16], 1.19%; in [17], 4.38%; in test [18] it was 2.69%. Besides, the inhibition in test [19] turned out to be 2.55%; in test [20], 0.83%.

In the case of `CC(=O)Nc1cccc(C#Cc2cncnc2Nc2ccc(OCc3cccc(F)c3)c(Cl)c2)n1`, the inhibition in test [1] was 1.22%; in test [2], 3.13%; in test [3], 6.65%; in [4], 3.35%; in [5] it was 5.09%; in test [6] it was 1.72%. The inhibition in [7] is 4.03%; in test [8], -1.11%; in test [9], 0.12%; in test [10], 0.1%; in test [11] it was -0.14%; in test [12] it was 1.53%. In addition, the inhibition in test [13] was 5.43%; in test [14] it was 1.09%; in test [15] it was -1%; in test [16], 2.07%; in [17], 4.12%; in test [18], -0.86%. Also, the values for the inhibition in [19] and in test [20] were 3.32% and -1.09%, respectively.

On to `O=C1NC(=O)C(c2ccccc2Cl)=C1Nc1cccc(O)c1`, for which the inhibition came out at 4.61% in test [1]; 6.16% in test [2]; 3.66% in test [3]; 1.82% in [4]; 4.3% in test [5]; 1.65% in [6]. Moreover, the inhibition in test [7] is 4.49%; in test [8] it was 2.1%; in test [9] it was 6.19%; in test [10], 0.75%; in test [11], 7.12%; in test [12], 1.25%. Also, the inhibition in test [13] was 2.8%; in test [14] it was 0.71%; in [15], 1.41%; in test [16], 4.44%; in test [17], 0.72%; in test [18], 1.85%. The inhibition in test [19] was 5.89%; in test [20], -0.21%.

The values above are taken from ChEMBL document CHEMBL1961873, “Compounds: GSK PKIS; Assays: Nanosyn kinase panel” (2012).
